From PubChem
Only some compounds are listed: those with a hit (about 7.5% of all), similar ones and a draw of the others.
FLuc counter: counter-screen for miR-21 project: firefly luciferase inhibitors or activators; purified FLuc, Km substrates, luminescence inhibition; actives 6.9% (n = 360,000); Potency, µM (doses to about 57.5 µM), for the others: at the highest dose activity change, negative = inhibition, actives largely listed as inhibitors; P08659;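 also: plate controls were vehicle for no effect and reference inhibitor for full effect; nearly all actives have a fitted effect of over 55% in size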
Target sequence (P08659 whole entry, looked up): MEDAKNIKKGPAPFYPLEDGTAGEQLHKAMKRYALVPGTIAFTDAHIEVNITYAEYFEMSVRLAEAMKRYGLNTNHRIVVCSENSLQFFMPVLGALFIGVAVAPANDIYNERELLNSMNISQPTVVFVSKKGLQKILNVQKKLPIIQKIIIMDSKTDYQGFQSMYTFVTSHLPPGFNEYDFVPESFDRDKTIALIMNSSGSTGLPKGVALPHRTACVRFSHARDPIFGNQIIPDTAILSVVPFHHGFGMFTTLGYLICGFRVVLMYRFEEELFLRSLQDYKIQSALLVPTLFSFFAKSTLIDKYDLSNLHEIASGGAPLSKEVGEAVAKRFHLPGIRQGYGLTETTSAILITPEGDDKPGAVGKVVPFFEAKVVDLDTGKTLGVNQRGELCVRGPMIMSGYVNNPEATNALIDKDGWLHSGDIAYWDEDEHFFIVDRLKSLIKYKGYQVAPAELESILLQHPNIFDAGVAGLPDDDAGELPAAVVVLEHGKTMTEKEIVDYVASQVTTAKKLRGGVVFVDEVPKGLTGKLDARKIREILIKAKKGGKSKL
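Purified P. pyralis luciferase (10nM final) with 10uM D-luciferin and 10uM ATP (Km levels) in 50mM Tris acetate pH 7.5, 10mM Mg acetate, 0.01% Tween-20, 0.05% BSA; qHTS 6-point titration, ~60 µM downward; luminescence read.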
SMN2 splice up: increases expression of the SMN2 splice variant. actives 2.8% (n = 210,000). Potency, µM (series often up to 46.1 µM), for inactives: at the highest dose activity change, positive = activation, hits mostly activators. HEK293 SMN2-luciferase splicing reporter, luminescence, 30-36 h. AID 1458; also: % of control where 0% means no effect; nearly all actives have a fitted effect of over 55% in size
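HEK293 cells carry an SMN2 minigene-luciferase reporter in which exon 7 inclusion puts luciferase in frame. Cells were seeded at 2000 cells/well, attached for 10-12 hours, then exposed to compounds for 30-36 hours at 37C before ONE-Glo luminescence.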
ELG1 genotox: induces genotoxicity in HEK293T cells with luciferase-tagged ELG1 | Potency, µM (top dose mostly 46 µM), for the others: at the top dose activity change, positive = activation, actives largely listed as activators | HEK293T ELG1-luciferase reporter, luminescence, 16 h | AID 504466 | actives 1.3% (n = 330,000); also: % of control where 0% means no effect; nearly all actives have a fitted effect of over 60% in size
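ELG1-luciferase HEK293T cells, 2,000/well; compound pinned in; 16 hr, 37 °C, 5% CO2; ONE-Glo, 30 min RT; luminescence on CCD imager.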
NPC1 prom act: activators of NPC1 promoter; Huh7 NPC1 promoter luciferase reporter, 24 h; Potency, µM (doses to about 9.22 µM), for the others: at the highest dose activation, hits mostly activators; actives 2.4% (n = 320,000); AID 485313; also: % of control where 0% means no effect; nearly all actives have a fitted effect of over 60% in size
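Stably transfected Huh7 (NPC1 promoter→luciferase), 1500 cells/well in Opti-MEM + 10% FBS, 2 h settle, then compound 24 h at 37 °C. Luminescence after 10 min with Amplite reagent.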
Rab9 promoter act: activates the Rab9 promoter; Huh7 Rab9 promoter-luciferase reporter, luminescence, 24 h; Potency, µM (doses to about 9.22 µM), for inactives: at the top dose activation, negative = inhibition, usual class: activators; actives 2.8% (n = 320,000); AID 485297; also: % of control where 0% means no effect; nearly all actives have a fitted effect of over 60% in size
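Stable Rab9-luc Huh7, 1500 cells/well, 2 h settle; cmpd in DMSO, 24 h, 37 °C/5% CO2; luciferase reagent 10 min RT; luminescence.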
Numbers without * were called inactive; ? = inconclusive; / = no result given. Calls follow the shape of the dose curve; as a rule, active = well fitted curve in the direction sought with a large enough effect; inconclusive = small, poorly fitted or top-dose-only effect, or another doubt; inactive = no such curve, though single readings can be large; an effect the other way counts as inactive or inconclusive. Potency is read from the fitted curve at half-maximal effect.

SMILES	FLuc counter	SMN2 splice up	ELG1 genotox	NPC1 prom act	Rab9 promoter act
O=[N+]([O-])c1cccc(/C=N/NC2CCS(=O)(=O)C2)c1 (configuration not stated)	-5.6%	/	0.2%	-3.8%	-0.1%
O=C(O)/C(=C1\OC(=O)c2ccccc21)c1ccccc1	26.9µM*	13.6%	0.6%	-5.0%	-3.3%
Cc1c(N=C(N)/N=C(\N)Nc2ccccc2)c(=O)n(-c2ccccc2)n1C	0.3%	8.5%	0.3%	0.2%	-1.1%
CN(C)S(=O)(=O)c1ccc(C(=O)OCCc2ccccc2)cc1	15.1µM*	/	14.1%	1.1%	0.0%
O=C(/C=C/c1ccc(OC2CSC2)cc1)c1ccc(Cl)cc1	10.7µM*	5.3%	5.7%	-3.9%	0.0%
O=C(O/N=C/c1ccc2c(c1)OCO2)c1ccc([N+](=O)[O-])cc1	-1.2%	7.0%	0.8%	-5.6%	1.6%
O=C(O)/C=C\C(=O)Nc1ccc(N2CCN(c3ccc(Cl)c(Cl)c3)CC2)cc1	?	/	-3.3%	-1.6%	-9.6%
CCCc1cc(-c2ccc3c(c2)COc2c4ccccc4nn2-3)on1	1.07µM*	/	?	2.82µM*	2.82µM*
